Assay results as given in the supplement of paper PMC6555819.

What was measured:
Test in all cases: PBM binding z-score (relative to random genomic background probes); higher = stronger binding; sequences stand for … in GC…GCGATTGACAGCGTAGAATGAAGG
[1] = test system: FXR:RXRa (NR concentration 270 nM, RXRa partner concentration 90 nM)
Summary of the method: (§1)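 For binding z-scores, the reference was random background probes on custom Agilent 4×180K protein-binding microarrays. These arrays were incubated 1 h with ligand-free nuclear receptor dimers in PBS pH 7.4, 2% milk, 0.02% Triton X-100, 1 mM DTT, 0.2 mg/mL BSA and 0.4 mg/ml salmon testes DNA. Fluorescence was scanned after antibody detection of each partner (one per run) and regression-normalized.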

[2] = test system: LXRa:RXRa (NR concentration 270 nM, RXRa partner concentration 90 nM)
Summary of the method: as §1

[3] = test system: LXRa homodimer (NR concentration 270 nM)
Summary of the method: as §1

[4] = test system: LXRb:RXRa (NR concentration 270 nM, RXRa partner concentration 90 nM)
Summary of the method: as §1

[5] = test system: LXRb homodimer (NR concentration 270 nM)
Summary of the method: as §1

[6] = test system: PPARa:RXRa (NR concentration 270 nM, RXRa partner concentration 90 nM)
Summary of the method: as §1

[7] = test system: PPARg:RXRa (NR concentration 180 nM, RXRa partner concentration 90 nM)
Summary of the method: as §1

[8] = test system: PPARg:RXRa 270nM:90nM, anti-RXR (NR concentration 270 nM, RXRa partner concentration 90 nM)
Summary of the method: as §1

[9] = test system: PPARg:RXRa 30nM:10nM, anti-RXR (NR concentration 30 nM, RXRa partner concentration 10 nM)
Summary of the method: as §1

[10] = test system: PPARg:RXRa 90nM:30nM, anti-RXR (NR concentration 90 nM, RXRa partner concentration 30 nM)
Summary of the method: as §1

[11] = test system: PPARg:RXRa DBDmut IVT, anti-RXR (DBD mutation: RXRa K156A/R161A, NR concentration 270 nM, RXRa partner concentration 90 nM)
Summary of the method: as §1

[12] = test system: PPARg:RXRa IVT, anti-PPARg (NR concentration 270 nM, RXRa partner concentration 90 nM)
Summary of the method: as §1

[13] = test system: PPARg DBDmut:RXRa IVT, anti-PPARg (DBD mutation: PPARg1 K132A/R137A, NR concentration 270 nM, RXRa partner concentration 90 nM)
Summary of the method: as §1

[14] = test system: PPARg DBDmut IVT, anti-PPARg (DBD mutation: PPARg1 K132A/R137A, NR concentration 270 nM)
Summary of the method: as §1

[15] = test system: PPARg homodimer (NR concentration 180 nM)
Summary of the method: as §1

[16] = test system: PXR:RXRa (NR concentration 270 nM, RXRa partner concentration 90 nM)
Summary of the method: as §1

[17] = test system: PXR homodimer (NR concentration 270 nM)
Summary of the method: as §1

[18] = test system: RARa:RXR (NR concentration 270 nM, RXRa partner concentration 90 nM)
Summary of the method: as §1

[19] = test system: RARa homodimer (NR concentration 270 nM)
Summary of the method: as §1

[20] = test system: RARb:RXRa (NR concentration 270 nM, RXRa partner concentration 90 nM)
Summary of the method: as §1

Sequence	PBM binding z-score [1]	PBM binding z-score [2]	PBM binding z-score [3]	PBM binding z-score [4]	PBM binding z-score [5]	PBM binding z-score [6]	PBM binding z-score [7]	PBM binding z-score [8]	PBM binding z-score [9]	PBM binding z-score [10]	PBM binding z-score [11]	PBM binding z-score [12]	PBM binding z-score [13]	PBM binding z-score [14]	PBM binding z-score [15]	PBM binding z-score [16]	PBM binding z-score [17]	PBM binding z-score [18]	PBM binding z-score [19]	PBM binding z-score [20]
TCTGCTAGGTCAACGATGGTGAGCTAATCTGCTA	2.96	1.8	-0.337	1.15	-0.262	2.95	2.17	3.07	1.74	2.39	4.06	4.11	0.101	-0.356	0.2	0.739	-1.18	1.68	-1.07	3.98
CAAACTAGGTCACCGGCAGGTCAAAGTCCGCATG	5.82	5.46	3.97	4.21	0.888	5.7	9.54	7.62	5.44	7.61	8.64	8.72	2.38	0.783	4.83	5.26	0.922	6.42	1.55	4.93
TGAATGAGGTTAGAAGATCAGGGAACGTTGCAAA	0.452	0.337	-0.383	0.0743	-0.188	1.59	0.84	1.29	0.759	0.966	0.481	1.07	0.215	0.423	0.0749	0.145	-0.0637	0.485	0.14	0.954
TAGCCTAAGTCATTGGGCCAGTATAGTACGCATC	-0.205	-0.421	-0.659	-0.39	-0.339	-0.181	0.256	-0.24	-0.281	-0.391	-0.775	-0.00957	-0.0162	-1.02	-0.452	-0.441	-0.814	-0.394	-0.564	0.068
TAGCCTAGGCCATGCGGGCCAGTATAGTGTCGGC	-0.771	-1.17	-0.671	-1.47	-1.47	-0.776	-0.313	-1.06	-0.847	-1.18	-0.849	-0.0851	-0.949	-1.38	-1.26	-0.956	-1.02	-0.877	-1.18	0.00206
CAAACTCGGTCAAGAGGTCAAAGTCCGCTTCCCG	6.2	5.96	6.55	5.13	1.61	5.82	5.83	5.99	3.41	5.47	4.29	5.27	1.06	1.86	4.18	5.89	2.01	6.63	1.95	5.01
CCTACTGGGCCACGAAAGTTCATTGATTCAGTGA	0.912	3.67	4.62	1.82	-0.000733	2.69	2.47	2.77	0.297	1.86	6.16	5.56	0.407	0.518	1.35	4.97	6.21	2.03	-0.507	2.72
ACTTACGGGTCAGCGAGGTTATAGCACGCGTATA	4.94	3.87	0.399	3.41	0.42	4.9	3.94	4.15	1.13	2.59	1.92	3.48	0.822	0.254	1.62	4.18	1.12	4.25	0.477	4.09
CGTCCAAGGTCAATGCTAGGTTAGTGAAAGCATT	6.49	4.7	0.436	3.76	0.627	5.08	3.32	4.3	1.15	2.85	2.98	3.27	0.204	-0.204	2.37	3.78	0.753	3.88	0.52	5.04
CGTCAAAGTTCAACTAAGGTAACATAAAGCACGC	7	6.17	4.4	4.25	1.93	5.1	5.41	5.57	2.61	4.55	0.273	2.52	1.34	1.66	3.27	5.54	3.1	4.35	1.57	5.25
GCGACTGGGGCAAAGCAGGTTACCATTAGGTTGG	0.209	-0.0636	-0.502	0.31	-0.906	1.4	1.11	1.39	-0.263	0.675	4.83	3.63	-0.282	-0.886	0.27	0.143	-0.296	0.139	-0.535	0.975
CCTACTGGGCCAAGTTCATTGATCAGTCAAAGCA	0.51	0.916	0.751	0.634	-0.712	1.83	1.24	2.02	0.309	1.6	3.93	3.54	0.0503	-0.432	1.19	2.85	3.64	0.935	0.262	1.88
AATACCGGGTCACTAGGCCAGAGTAGGTACGAAT	4.09	3.51	0.369	2.69	0.134	5.09	6.97	5.93	2.96	4.9	4.09	6.04	0.988	0.334	1.7	2.32	-0.108	3.37	0.616	3.47
ATCTCTGGGTAAAAGTTCAGTGAATCCCGAGGAT	0.844	1.38	1.37	1.04	1.4	4.12	7.38	7.77	6.93	9.04	1.87	3.69	1.17	1.44	1.47	2.03	1.5	1.97	0.896	2.59
